# From the supplement of paper PMC6607015
# Where a name gives a salt, the structure may show the parent alone.
# Experiments:
# Settings in all cases: compound concentration in added solution (µM; 5 µl added to 20 µl cells): 10; 18 h
# [1] = tested on: A431; experiment: LBPA endosome anti-LBPA integrated intensity (sum per cell), Z-score; higher = more LBPA staining
# Method in brief: (§1)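 Four 20× images per well were taken of HeLa MZ or A431 cells that had been seeded at 3,500 per well in 20 µl onto 5 µl of 10 µM compound solution in duplicate 384-well imaging plates. Before imaging, cells were incubated 18 h, fixed in 4% PFA and stained with 6C4 anti-LBPA antibody, filipin, propidium iodide and CellTracker green. Values are Z-scores normalised in AcuityXpress from MetaXpress-derived per-cell integrated LBPA or filipin intensity, either whole-cell or within LBPA endosomes.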
# [2] = tested on: HeLa MZ; experiment: as above
# Method in brief: as §1
# [3] = tested on: A431; experiment: whole-cell filipin (free cholesterol) integrated intensity, Z-score; higher = more cholesterol staining
# Method in brief: as §1
# [4] = tested on: HeLa MZ; experiment: as above
# Method in brief: as §1
# [5] = tested on: A431; experiment: filipin (cholesterol) integrated intensity within LBPA endosomes, Z-score; higher = more cholesterol in LBPA endosomes
# Method in brief: as §1
# [6] = tested on: HeLa MZ; experiment: as above
# Method in brief: as §1
SMILES,LBPA endosome anti-LBPA integrated intensity (z-score) [1],LBPA endosome anti-LBPA integrated intensity (z-score) [2],whole-cell filipin (z-score) [3],whole-cell filipin (z-score) [4],filipin (z-score) [5],filipin (z-score) [6]
CCN1CCCC1CNC(=O)c1cc(S(N)(=O)=O)ccc1OC (centres undefined) [Sulpiride],-0.472,-0.315,-0.817,-0.434,-0.518,-0.501
C#C[C@]1(O)CC[C@H]2[C@@H]3[C@H](C)CC4=C(CCC(=O)C4)[C@H]3CC[C@@]21C [Tibolone],-0.522,-0.57,-0.775,-0.295,-0.476,-0.561
CCCCOC(=O)c1ccc(O)cc1 [Butylparaben],-0.425,-0.532,-0.203,-0.161,-0.376,-0.449
CCN1CCCC(OC(=O)C(c2ccccc2)c2ccccc2)C1 (centres undefined) [Piperidolate hydrochloride],1.4,1.47,1.77,1.11,1.7,0.861
OC(CCN1CCCCC1)(c1ccccc1)c1ccccc1 [Pridinol methanesulfonate salt],-0.0313,0.215,-0.378,-0.508,-0.23,-0.0603
CC(C)Cn1cnc2c(N)nc3ccccc3c21 [Imiquimod],0.0371,0.531,0.233,0.058,-0.267,-0.158
C[C@H](N)[C@H](O)c1cccc(O)c1 [Metaraminol bitartrate],-0.242,-0.0318,-0.347,-0.355,-0.416,-0.505
COc1cc2nc(N3CCN(C(=O)c4ccco4)CC3)nc(N)c2cc1OC [Prazosin hydrochloride],2.82,1.41,1.2,0.626,0.829,0.146
COc1cc(C)nc(-n2nc(C)cc2OC)n1 [Epirizole],-0.401,-0.156,-0.543,-1.08,-0.458,-0.525
O=C(C1CCCCC1)N1CC(=O)N2CCc3ccccc3C2C1 (centres undefined) [Praziquantel],-0.253,-0.0737,-0.0988,0.0128,-0.417,-0.225
CN1CCCC(n2nc(Cc3ccc(Cl)cc3)c3ccccc3c2=O)CC1 (centres undefined) [Azelastine HCl],3.18,2.26,1.79,0.915,2.29,3.01
C=CC(N)CCC(=O)O (centres undefined) [Vigabatrin],-0.513,-0.602,-1.01,-0.729,-0.566,-0.59
CCc1cccc(CC)c1NC(=O)CN(CC(=O)O)CC(=O)O [Etifenin],-0.633,-1.24,-0.798,-0.697,-0.521,-0.638
CC(=O)Nc1nnc(S(N)(=O)=O)s1 [Acetazolamide],-0.546,-1.16,-0.799,-0.564,-0.395,-0.429
CCCCOc1cc(C(=O)NCCN(CC)CC)c2ccccc2n1 [Dibucaine],2.05,2.71,2.14,1.5,2.29,2.2
CC(C)(C)NC[C@@H](O)COc1cccc2c1CCCC2=O [(+) -Levobunolol hydrochloride],-0.326,1.33,-0.176,-0.0312,-0.353,0.0482
C[C@]12CC[C@@H]3c4ccc(OS(=O)(=O)O)cc4CC[C@H]3[C@@H]1CCC2=O [Estropipate],-0.486,-0.706,-0.265,-0.499,-0.418,-0.5
CC(=O)N[C@@H](CC(C)C)C(=O)O [N-Acetyl-L-leucine],-0.45,-0.158,-0.322,0.0999,-0.425,-0.357
CCN(CC)C(=O)c1ccc(O)c(OC)c1 [Ethamivan],-0.477,-0.0996,-0.452,0.274,-0.43,-0.268
CC(=O)Oc1ccccc1C(=O)Oc1ccccc1C(=O)O [Acetylsalicylsalicylic acid],-0.367,-0.319,-0.583,-0.226,-0.456,-0.52
CCOC(=O)OC(C)OC(=O)[C@@H]1N2C(=O)[C@@H](NC(=O)[C@H](N)c3ccccc3)[C@H]2SC1(C)C (some centres undefined) [Bacampicillin hydrochloride],-0.503,-1.29,-0.749,-0.787,-0.467,-0.528
C[N+](C)(CCOc1ccccc1)Cc1ccccc1.O=C([O-])c1cc2ccccc2cc1O [Bephenium hydroxynaphthoate],-0.418,0.146,-0.383,-0.145,-0.456,-0.371
N=C(N)c1ccc(OCCCCCOc2ccc(C(=N)N)cc2)cc1 [Pentamidine isethionate],-0.319,-1.47,-0.429,-0.57,-0.313,-0.712
CC(NCCc1ccc(O)cc1)C(O)c1ccc(O)cc1 (centres undefined) [Ritodrine hydrochloride],-0.357,0.237,-0.158,-0.199,-0.481,-0.491
